Shown is part of a subset that was picked to be rich in hits.
miR-122 inh – miR-122 suppressors via Renilla sensor increase, primary screen, cell-based, Huh7 psiCHECK-miR122, Renilla luciferase, single point; 340,000 tested, 0.14% active; 48 h; AID 623901, 2012; activation, % at 12.5 µM;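 active = mean activation of 30% or more, with every replicate also reaching 30%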;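 also: 0% = median of neutral control wells and 100% = median of positive control wells; higher luciferase signal means stronger suppression of miR-122 activity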
Numbers without * were called inactive.

SMILES	miR-122 inh
CCC(=O)Nc1ccc2c(c1)OC[C@H](C)NC[C@H](C)[C@@H](OC)CN(C)C2=O	-6
COc1ccc(C(=O)Nc2ccc3c(c2)OC[C@H](C)N(C)C[C@H](C)[C@H](OC)CN(C)C3=O)cc1	-2
Cc1cc(Cn2nnc3ccccc32)c(O)c(C(C)(C)C)c1	-134
COc1cccc(NS(=O)(=O)c2cc(C)sc2C)c1	-121
CN1C(=O)c2cc(NC(=O)Cc3ccccc3)ccc2OC[C@@H]2O[C@@H](CC(=O)NCC3CC3)CC[C@@H]21	-183
C[C@H](CO)N1C[C@H](C)[C@H](CN(C)C(=O)Cc2cccnc2)Oc2ncc(-c3ccncc3)cc2C1=O	8
COc1cccc(NC(=O)N(C)C[C@@H]2Oc3ncc(C#Cc4ccccc4)cc3C(=O)N([C@H](C)CO)C[C@H]2C)c1	-2
C[C@H](O)C#Cc1cnc2c(c1)C(=O)N([C@@H](C)CO)C[C@H](C)[C@@H](CN(C)Cc1cncnc1)O2	-6
O=C(Cn1c(=O)c2ccccc2n(CC(=O)N2CCCCC2)c1=O)N1CCCCC1	60*
C[C@@H]1CN([C@@H](C)CO)C(=O)c2cc(-c3cccnc3)cnc2O[C@@H]1CN(C)S(C)(=O)=O	-9
C[C@H](CO)N1C[C@H](C)[C@H](CN(C)C(=O)CC2CC2)Oc2cc(-c3ccccc3)ccc2S1(=O)=O	-10
C[C@@H]1CN([C@H](C)CO)S(=O)(=O)c2ccc(C3=CCCCC3)cc2O[C@@H]1CN(C)C(=O)CC1CC1	-1
CC(C)Cc1nc2sc3c(=O)[nH]cnc3c2c2c1CCC2	-126
CC(C)C#Cc1ccc2c(c1)O[C@H](CN(C)C(=O)c1ccccc1)[C@H](C)CN([C@H](C)CO)S2(=O)=O	12
COc1ccc(NC(=O)N(C)C[C@@H]2Oc3ncc(C4=CCCC4)cc3C(=O)N([C@@H](C)CO)C[C@H]2C)cc1	2
COc1ccc(NS(=O)(=O)c2cc(OC)ccc2OC)cc1	-130
COc1ccccc1-c1ccc2c(c1)O[C@@H](CN(C)C(C)=O)[C@H](C)CN([C@@H](C)CO)S2(=O)=O	1
C/C=C/c1ccc2c(c1)O[C@H](CN(C)C(=O)Cc1cccnc1)[C@H](C)CN([C@H](C)CO)S2(=O)=O	43*
CC(C)C#Cc1ccc2c(c1)O[C@H](CN(C)Cc1ccncc1)[C@H](C)CN([C@H](C)CO)S2(=O)=O	-22
Cc1onc(C(=O)N2CCN(C(c3ccccc3)c3ccccc3)CC2)c1[N+](=O)[O-]	31*
CCOC(=O)/C(C#N)=C1/C=CN(Cc2ccccc2)C=N1	33*
COc1ccc(NC(=O)N(C)C[C@H]2Oc3ccc(NC(=O)Nc4ccc(C(F)(F)F)cc4)cc3CC(=O)N([C@@H](C)CO)C[C@H]2C)cc1	-201
CCC(=O)N(C)C[C@@H]1Oc2cc(-c3cccc(C#N)c3)ccc2S(=O)(=O)N([C@H](C)CO)C[C@H]1C	4
C/C=C/c1cnc2c(c1)C(=O)N([C@@H](C)CO)C[C@@H](C)[C@H](CN(C)C(=O)Nc1ccccc1F)O2	-8
CC(C)CC#Cc1ccc2c(c1)O[C@H](CN(C)C(=O)C1CCOCC1)[C@H](C)CN([C@H](C)CO)S2(=O)=O	19
SMILES	miR-122 inh
COC(=O)C[C@H]1CC[C@@H]2[C@@H](COc3ccc(NC(=O)c4cnccn4)cc3C(=O)N2C)O1	37*
C[C@@H]1CN([C@H](C)CO)C(=O)c2cc(C#Cc3cccc(F)c3)cnc2O[C@@H]1CN(C)CC1CCOCC1	0
CN1C(=O)c2cc(NC(=O)Cc3cccs3)ccc2OC[C@@H]2O[C@H](CC(=O)NCC3CCCCC3)CC[C@@H]21	-154
C[C@H]1CN([C@@H](C)CO)C(=O)c2cc(/C=C/c3ccccc3)cnc2O[C@H]1CN(C)C(=O)Cc1ccccn1	1
C[C@@H]1CN([C@@H](C)CO)S(=O)(=O)c2ccc(C#Cc3ccncc3)cc2O[C@@H]1CN(C)C(=O)C1CCCCC1	19
C[C@@H]1CN([C@H](C)CO)S(=O)(=O)c2ccc(-c3ccccc3)cc2O[C@@H]1CN(C)Cc1ccccc1C(=O)O	-14
C/C=C/c1ccc2c(c1)O[C@@H](CN(C)C(=O)c1cccnc1)[C@@H](C)CN([C@@H](C)CO)S2(=O)=O	-3
CNC[C@@H]1Oc2cc(C#CC3CCCCC3)ccc2S(=O)(=O)N([C@@H](C)CO)C[C@@H]1C	51*
CC(=O)N(C)C[C@H]1Oc2cc(C#CC3(O)CCCC3)ccc2S(=O)(=O)N([C@H](C)CO)C[C@@H]1C	2
COCC#Cc1cnc2c(c1)C(=O)N([C@H](C)CO)C[C@@H](C)[C@H](CN(C)C(=O)C1CCOCC1)O2	4
C[C@H]1CN([C@@H](C)CO)C(=O)c2cc(C#Cc3ccccn3)cnc2O[C@@H]1CN(C)C(=O)CCN1CCCCC1	-3
C[C@H]1CCCCO[C@@H](CN(C)CC2CCCCC2)[C@@H](C)CN([C@@H](C)CO)C(=O)c2cc(NC(=O)Nc3cccc4ccccc34)ccc2O1	33*
C[C@H]1CN([C@@H](C)CO)C(=O)c2cc(C3=CCCCC3)cnc2O[C@H]1CN(C)Cc1ccccc1C(=O)O	-1
CO[C@@H]1CN(C)C(=O)c2cc(NC(=O)Cc3ccccc3)ccc2OC[C@@H](C)N(CCc2ccccc2)C[C@H]1C	-4
COc1cccc(NC(=O)N(C)C[C@H]2Oc3cc(-c4cccc(C(=O)N(C)C)c4)ccc3S(=O)(=O)N([C@@H](C)CO)C[C@@H]2C)c1	-44
COCC(=O)N(C)C[C@H]1Oc2cc(C#Cc3cccnc3)ccc2S(=O)(=O)N([C@H](C)CO)C[C@H]1C	51*
CCCC#Cc1ccc2c(c1)O[C@@H](CN(C)C(=O)c1cccnc1)[C@@H](C)CN([C@@H](C)CO)S2(=O)=O	-12
CN1C(=O)c2cc(NC(=O)c3cccs3)ccc2OC[C@@H]2O[C@@H](CC(=O)NCCN3CCCCC3)CC[C@H]21	83*
NC(Cc1ccc(C(F)(F)F)cc1)c1csc(Nc2nncc3ccccc23)n1 (stereo not drawn)	34*
CCCN(C)C[C@H]1Oc2cc(C#CCN(C)C)ccc2S(=O)(=O)N([C@@H](C)CO)C[C@H]1C	-4
CCCNC(=O)N1C[C@@H](C)[C@@H](OC)CN(C)C(=O)c2cc(NS(=O)(=O)CC)ccc2OC[C@H]1C	-2
C[C@@H]1CN([C@H](C)CO)S(=O)(=O)c2ccc(-c3cccc(C#N)c3)cc2O[C@H]1CN(C)Cc1ccccn1	-5
CC(C)C#Cc1ccc2c(c1)O[C@H](CN(C)Cc1ccncc1)[C@@H](C)CN([C@H](C)CO)S2(=O)=O	-15
C[C@H]1CN([C@@H](C)CO)S(=O)(=O)c2ccc(C#Cc3ccccc3F)cc2O[C@H]1CN(C)C(=O)Cc1ccccc1	-1
C[C@@H]1CN([C@H](C)CO)S(=O)(=O)c2ccc(C#C[C@@H](C)O)cc2O[C@H]1CN(C)C(=O)c1ccncc1	-7
Cc1ccc(-c2cnc3c(c2)C(=O)N([C@@H](C)CO)C[C@H](C)[C@H](CN(C)C(=O)Cc2ccncc2)O3)cc1	8
COc1ccc(NC(=O)N(C)C[C@@H]2Oc3cc(C#CCC(C)C)ccc3S(=O)(=O)N([C@@H](C)CO)C[C@@H]2C)cc1	43*
COc1cccc(-c2cnc3c(c2)C(=O)N([C@H](C)CO)C[C@H](C)[C@H](CN(C)Cc2cccc(C)c2)O3)c1	8
COCC(=O)Nc1ccc2c(c1)OC[C@@H](C)N(C(C)=O)C[C@@H](C)[C@@H](OC)CN(C)C2=O	-2
COc1ccccc1S(=O)(=O)N(C)C[C@@H]1Oc2cc(/C=C/c3ccccc3)ccc2S(=O)(=O)N([C@H](C)CO)C[C@H]1C	-4

Screening data as filed in PubChem.
